“And” between values parts separate entries of the source, which are not always exact repeats. Equal values may be shown once. Results filed as inconclusive are left out. The source made the active and inactive calls. The calls were made as follows, unless noted: active = hit-call score of the fitted dose curve at least 0.9, where 1 is the maximum; inactive = score below 0.9.

15 molecules from PubChem BioAssay (EPA / NIEHS) can be followed below.

Assay [1] is described as follows: ATG_GRE_CIS: Attagene CIS-FACTORIAL HepG2 Assay for human Glucocorticoid Response Elements (GRE) (AID 2282947). Particulars: HepG2 GRE cis-reporter, Attagene multiplex mRNA; actives raise or lower the signal. Summed up: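 Following 24 h chemical exposure of transiently transfected HepG2 cells, total RNA was reverse-transcribed and reporter cDNA amplified, fluorescently labelled and sized by capillary electrophoresis. Signal gain or loss was fitted relative to DMSO vehicle.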

The target of assay [2] is Glucocorticoid receptor (Homo sapiens) (UniProt P04150). Briefly: ATG_GR_TRANS: Attagene TRANS-FACTORIAL HepG2 Assay for human Glucocorticoid Receptor (GR) (AID 2282978; active = hit-call score of the fitted dose curve at least 0.9, where 1 is the maximum;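 also: activators score as hits since higher reporter transcript over DMSO is fitted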). Particulars: HepG2 Attagene TRANS GR reporter, mRNA transcription. In outline:
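HepG2 cells transiently transfected with GAL4-UAS reporter units and exogenous GR-Gal4 chimera, dosed 24 h. Reporter mRNA by RT-PCR, FAM labeling, HpaI digest and capillary electrophoresis; gain-of-signal fit versus DMSO.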

Assay [3] deals with Oxysterols receptor LXR-alpha (Homo sapiens) (UniProt Q13133). Briefly: ATG_LXRa_TRANS: Attagene TRANS-FACTORIAL HepG2 Assay for human Liver X Receptor alpha (LXRa) (AID 2282980; active = hit-call score of the fitted dose curve at least 0.9, where 1 is the maximum). Particulars: HepG2 Attagene TRANS reporter, LXRa transactivation. Summed up:
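Transfect HepG2 with GAL4-UAS multiplex reporter constructs (TRANS format, chimeric receptor-GAL4); treat 24 h; extract RNA, reverse-transcribe, PCR-amplify, FAM-label, HpaI-digest; resolve fragments by capillary electrophoresis. Upward response vs DMSO.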

A short description of assay [4]: ATG_M_32_TRANS: Attagene TRANS-FACTORIAL HepG2 Assay for M32 Transcription Factor (Internal Marker) (AID 2282984; active = hit-call score of the fitted dose curve at least 0.9, where 1 is the maximum;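 also: transcript level of a background control reporter unit measured by RT-PCR and capillary electrophoresis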). Particulars: HepG2 Attagene TRANS M32 internal marker reporter. Summed up:
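Human hepatoma HepG2, transient MRTU transfection, 24 h treatment. RNA → RT-PCR → fluorescent primer extension → HpaI digest (2 h, 37 C) → CE. Positive-direction fit vs DMSO.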

In assay [5] the target is Nuclear receptor subfamily 4 group A member 2 (Homo sapiens) (UniProt P43354). Briefly: ATG_NURR1_TRANS: Attagene TRANS-FACTORIAL HepG2 Assay for human Nuclear Receptor Related Protein 1 (NURR1) (AID 2282985; active = hit-call score of the fitted dose curve at least 0.9, where 1 is the maximum). Particulars: HepG2 Attagene TRANS reporter, mRNA readout. In outline:
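After 24 h chemical dosing, total RNA from transiently transfected HepG2 cells was reverse-transcribed and reporter cDNA PCR-amplified, FAM-labelled and analysed by capillary electrophoresis. Activity fitted in positive direction, DMSO as negative control.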

In assay [6] the target is Nuclear receptor subfamily 1 group I member 2 (Homo sapiens) (UniProt O75469). Briefly: ATG_PXR_TRANS: Attagene TRANS-FACTORIAL HepG2 Assay for human Pregnane X Receptor (PXR) (AID 2283008; active = hit-call score of the fitted dose curve at least 0.9, where 1 is the maximum). Summed up: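 HepG2 cells transiently transfected with GAL4-UAS reporter units and PXR-Gal4 chimera, exposed 24 h. Reporter mRNA quantified by RT-PCR, fluorescent labelling, HpaI digestion and capillary electrophoresis; gain of signal vs DMSO.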

Assay [7] in a line: CCTE_Shafer_MEA_acute_spike_number: CCTE's Neural Acute Assay for Total Number of Spikes, Shafer Lab (AID 2284008).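 As to AC50: curve fitted for decrease in spike count so AC50 reflects inhibitors.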 In outline:
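Read-out is the total spike count over 40 min, expressed as percent change from each well's own pre-treatment baseline and fitted in the loss direction against DMSO. Rat cortical neurons were exposed at 0.03-40 uM on DIV 13 or 15.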

Assay [8] in a line: CCTE_Shafer_MEA_acute_burst_number: CCTE's Neural Acute Assay for Single-Electrode Bursts, Shafer Lab (AID 2284013). In outline:
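Rat cortical cultures, DIV 13/15; 40 min baseline, then 40 min with compound 0.03-40 uM, 37 C. Spikes: 300-5000 Hz band-pass, threshold 8x rms noise. Readout = % change in single-electrode bursts vs baseline, loss-of-signal fit.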

A short description of assay [9]: CCTE_Shafer_MEA_acute_per_burst_spike_number_mean: CCTE's Neural Acute Assay for Average Number of Spikes Per Burst, Shafer Lab (AID 2284015).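 Also: hits are decreases in mean spikes per burst versus baseline.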 Summed up: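 Rat primary cortical neurons on 48-well MEAs (DIV 13 or 15) were treated with 0.03-40 uM compound at 37 C. Mean spikes per burst over 40 min were recorded before and after exposure and expressed as percent change from baseline, relative to DMSO.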

Assay [10] is described as follows: CCTE_Shafer_MEA_acute_interburst_interval_mean: CCTE's Neural Acute Assay for Mean Interburst Interval, Shafer Lab (AID 2284016).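 Also: percent change of mean interburst interval versus each well's own pre-dose baseline; curves fitted for decrease in interburst interval relative to DMSO.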 In outline:
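Rat primary cortical neurons on 48-well MEAs at DIV 13 or 15 were exposed acutely to 0.03-40 uM. Spikes detected at 8x rms noise, 37 C. Mean interburst interval from 40 min recordings expressed as percent change from 40 min pre-treatment baseline.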

Assay [11] is described as follows: CCTE_Shafer_MEA_acute_burst_percentage_mean: CCTE's Neural Acute Assay for Percentage of Spikes in a Burst, Shafer Lab (AID 2284017).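 As to AC50: curve fitted for loss of signal so potency reflects decreased burst percentage.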 In outline:
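Primary rat cortical neurons on 48-well MEA plates, treated on DIV 13 or 15 at 0.03-40 uM. Spikes detected at 8x rms noise at 37C; percent change from 40-min baseline to 40-min post-dose recording, fitted versus DMSO.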

Assay [12] in a line: CCTE_Shafer_MEA_acute_burst_percentage_std: CCTE's Neural Acute Assay for Standard Deviation of Burst Percentage, Shafer Lab (AID 2284018).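 Also: fitted in the negative direction so actives lower burst percentage SD.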 In outline: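 Primary rat cortical neurons on 16-electrode MEA wells were recorded 40 min at baseline (DIV 13 or 15), then 40 min after compound (0.03-40 uM), at 37 C. Well value is SD across electrodes of spikes-in-bursts/total spikes; endpoint is percent change, DMSO-referenced.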

Read-out in assay [13]: Monokine induced gamma interferon (MIG), CXCL9 (gene 4283)
Briefly: BSK_KF3CT_MIG: BioMAP Diversity Plus: KF3CT Assay for Monokine induced gamma interferon (MIG) Biomarker Activity (AID 2284248). Particulars: primary human keratinocytes with fibroblasts. In outline: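 KF3CT system: keratinocyte/fibroblast co-culture, 24 h post-dose, MIG by ELISA; activity vs DMSO, positive fitting direction.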

Read-out in assay [14]: Plasminogen activator inhibitor-1 (PAI1), SERPINE1 (gene 5054)
Briefly: BSK_KF3CT_PAI1: BioMAP Diversity Plus: KF3CT Assay for Plasminogen activator inhibitor-1 (PAI1) Biomarker Activity (AID 2284252). Particulars: primary human keratinocytes with fibroblasts. In outline: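 Human keratinocyte/foreskin fibroblast co-culture dosed for 24 h; PAI-1 measured by ELISA, fitted in positive direction against DMSO baseline. Parallel SRB total-protein staining (0.1% SRB, 560 nm) assesses overt cytotoxicity.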

Read-out in assay [15]: Interleukin-8 (IL8), CXCL8 (gene 3576)
Briefly: BSK_KF3CT_IL8: BioMAP Diversity Plus: KF3CT Assay for Interleukin-8 (IL8) Biomarker Activity (AID 2284254). Particulars: primary human keratinocytes with fibroblasts. Summed up: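 Chemicals were added to co-cultured human keratinocytes and foreskin fibroblasts, incubated 24 h, then IL-8 was quantified by ELISA. Cytotoxicity was tracked by sulforhodamine B total-protein staining in parallel cultures.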

Read-out in assay [16]: Interferon-inducible T-cell alpha chemoattractant (ITAC), CXCL11 (gene 6373)
Briefly: BSK_BE3C_ITAC: BioMAP Diversity Plus: BE3C Assay for Interferon-inducible T-cell alpha chemoattractant (ITAC) Biomarker Activity (AID 2284279). Particulars: primary human bronchial epithelial cells. Summed up: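 ELISA for I-TAC in primary human bronchial epithelial cultures 24 h post-treatment, fitted relative to DMSO baseline in positive direction. Cytotoxicity checked in parallel cultures by sulforhodamine B protein staining.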

Read-out in assay [17]: Interleukin-8 (IL8), CXCL8 (gene 3576)
Briefly: BSK_BE3C_IL8: BioMAP Diversity Plus: BE3C Assay for Interleukin-8 (IL8) Biomarker Activity (AID 2284280). Particulars: primary human bronchial epithelial cells. Summed up:
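ELISA read-out of IL-8 in human lung bronchial epithelial primary cell cultures, 24 h post-dosing; endpoint analysed as signal increase relative to DMSO baseline.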

Read-out in assay [18]: Plasminogen activator inhibitor-1 (PAI1), SERPINE1 (gene 5054)
Briefly: BSK_CASM3C_PAI1: BioMAP Diversity Plus: CASM3C Assay for Plasminogen activator inhibitor-1 (PAI1) Biomarker Activity (AID 2284284).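 Also: PAI-1 protein level measured by ELISA 24 h after dosing.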 Particulars: primary human coronary artery smooth muscle cells.

Read-out in assay [19]: Intercellular Adhesion Molecule 1 (ICAM1), ICAM1 (gene 3383)
Briefly: BSK_hDFCGF_ICAM1: BioMAP Diversity Plus: hDFCGF Assay for Intercellular Adhesion Molecule 1 (ICAM1) Biomarker Activity (AID 2284287). Particulars: primary human foreskin fibroblasts. In outline: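 Primary human foreskin fibroblasts (hDFCGF system) dosed with chemical; ICAM-1 quantified by ELISA at 24 h relative to DMSO. Parallel SRB total-protein staining to assess overt cytotoxicity.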

A short description of assay [20]: ATG_NF_kB_CIS: Attagene CIS-FACTORIAL HepG2 Assay for human Nuclear Factor Kappa B (NF-kB) (AID 2282991). Particulars: HepG2 Attagene cis-factorial NF-kB reporter mRNA; actives raise or lower the signal. In outline:
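HepG2 cells transfected with cis-promoter-driven reporter units, so endogenous transcription factor activity is measured. Reporter mRNA quantified 24 h after dosing by RT-PCR and capillary electrophoresis, with bidirectional fitting against DMSO.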

Glucocorticoid receptor (Homo sapiens), sequence (P04150 whole entry, looked up, the tested form may be a part): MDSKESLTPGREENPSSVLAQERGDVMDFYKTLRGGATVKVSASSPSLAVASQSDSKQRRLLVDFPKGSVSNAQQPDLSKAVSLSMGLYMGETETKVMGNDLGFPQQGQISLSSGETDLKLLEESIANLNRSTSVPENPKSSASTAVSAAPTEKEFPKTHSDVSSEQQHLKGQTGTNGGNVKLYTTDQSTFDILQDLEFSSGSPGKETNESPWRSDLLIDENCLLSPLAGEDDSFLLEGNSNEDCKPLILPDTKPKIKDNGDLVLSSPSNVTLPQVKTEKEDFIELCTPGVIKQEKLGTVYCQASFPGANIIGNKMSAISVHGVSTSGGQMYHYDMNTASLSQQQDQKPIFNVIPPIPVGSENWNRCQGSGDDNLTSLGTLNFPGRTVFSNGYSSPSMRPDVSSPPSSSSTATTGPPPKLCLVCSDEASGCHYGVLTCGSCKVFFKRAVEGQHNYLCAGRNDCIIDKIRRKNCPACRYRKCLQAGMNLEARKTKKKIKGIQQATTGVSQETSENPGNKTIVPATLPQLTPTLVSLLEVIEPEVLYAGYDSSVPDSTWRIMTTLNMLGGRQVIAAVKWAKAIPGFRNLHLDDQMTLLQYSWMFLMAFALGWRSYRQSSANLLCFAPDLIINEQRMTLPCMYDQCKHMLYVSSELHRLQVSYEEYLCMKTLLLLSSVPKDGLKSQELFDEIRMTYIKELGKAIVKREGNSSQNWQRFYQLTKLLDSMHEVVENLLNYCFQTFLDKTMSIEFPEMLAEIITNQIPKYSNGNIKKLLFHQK
Nuclear receptor subfamily 4 group A member 2 (Homo sapiens), sequence (P43354 whole entry, looked up): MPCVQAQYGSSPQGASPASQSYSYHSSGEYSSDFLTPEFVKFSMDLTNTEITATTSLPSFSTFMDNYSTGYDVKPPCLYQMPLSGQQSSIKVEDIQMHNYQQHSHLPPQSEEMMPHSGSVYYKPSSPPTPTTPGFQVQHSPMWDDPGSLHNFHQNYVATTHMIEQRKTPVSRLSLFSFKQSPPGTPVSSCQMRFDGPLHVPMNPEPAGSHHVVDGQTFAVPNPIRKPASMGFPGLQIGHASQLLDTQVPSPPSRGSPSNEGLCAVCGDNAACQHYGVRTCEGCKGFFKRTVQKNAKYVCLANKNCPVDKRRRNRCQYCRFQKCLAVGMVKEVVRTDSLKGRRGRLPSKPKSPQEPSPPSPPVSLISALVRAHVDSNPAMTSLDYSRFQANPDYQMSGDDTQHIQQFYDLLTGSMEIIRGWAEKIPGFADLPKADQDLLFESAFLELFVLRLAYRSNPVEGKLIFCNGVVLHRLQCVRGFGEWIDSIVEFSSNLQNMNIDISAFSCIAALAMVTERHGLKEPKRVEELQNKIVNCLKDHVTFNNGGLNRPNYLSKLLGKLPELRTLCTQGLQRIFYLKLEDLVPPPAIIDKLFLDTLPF
Nuclear receptor subfamily 1 group I member 2 (Homo sapiens), sequence (O75469 whole entry, looked up, the tested form may be a part): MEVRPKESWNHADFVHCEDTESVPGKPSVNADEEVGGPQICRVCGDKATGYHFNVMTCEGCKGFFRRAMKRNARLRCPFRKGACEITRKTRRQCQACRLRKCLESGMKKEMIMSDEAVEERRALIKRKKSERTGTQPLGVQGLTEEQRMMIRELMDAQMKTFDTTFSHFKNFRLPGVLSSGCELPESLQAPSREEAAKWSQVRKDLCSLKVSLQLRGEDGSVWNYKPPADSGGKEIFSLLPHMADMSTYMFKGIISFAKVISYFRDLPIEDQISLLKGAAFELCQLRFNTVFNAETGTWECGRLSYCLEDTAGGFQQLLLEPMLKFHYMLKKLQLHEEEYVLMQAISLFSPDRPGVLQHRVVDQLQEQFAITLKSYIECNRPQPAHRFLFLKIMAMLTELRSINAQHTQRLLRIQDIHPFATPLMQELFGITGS
Oxysterols receptor LXR-alpha (Homo sapiens), sequence (Q13133 whole entry, looked up, the tested form may be a part): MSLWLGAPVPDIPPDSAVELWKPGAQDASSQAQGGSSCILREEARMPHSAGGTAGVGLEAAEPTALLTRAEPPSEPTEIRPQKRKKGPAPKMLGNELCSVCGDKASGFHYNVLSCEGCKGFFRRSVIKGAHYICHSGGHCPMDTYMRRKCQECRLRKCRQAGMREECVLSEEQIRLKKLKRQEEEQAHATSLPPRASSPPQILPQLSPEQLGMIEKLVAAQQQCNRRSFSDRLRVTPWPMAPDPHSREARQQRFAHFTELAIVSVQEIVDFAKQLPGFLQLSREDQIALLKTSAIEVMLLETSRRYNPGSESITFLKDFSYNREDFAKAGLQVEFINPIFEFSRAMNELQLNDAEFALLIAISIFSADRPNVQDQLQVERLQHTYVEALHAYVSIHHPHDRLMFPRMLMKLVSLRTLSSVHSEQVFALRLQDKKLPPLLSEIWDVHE

The term AC50 denotes the concentration giving half of the maximal activity seen. Take `CCOC(=O)c1ccccc1`: the AC50 in assay [1] is 61.9 µM (active); in [2], 27.9 µM (active). Further, the result in [3], in [4], in assay [5] and in assay [6] was inactive.
Consider `CC(C)C1OCCN1CCOC(=O)NCCCCCCNC(=O)OCCN1CCOC1C(C)C` (centres undefined), for which the half-maximal activity concentration (AC50) in [7] is 0.0163 µM (active). Moreover, the result in assay [8], in assay [9], in assay [10], in [11], in assay [12] and in [13] was inactive. Further, the result in [14], in assay [15], in [16], in assay [17], in assay [18] and in assay [19] was inactive.
For the molecule `Oc1cccc2ccccc12`, the molecule was called inactive in assay [1], in assay [5], in assay [20] and in assay [6].
In the case of `CC/C=C\CCO`, the result in [1], in assay [2] and in assay [4] was inactive.
`Cc1c(C(N)=O)cc([N+](=O)[O-])cc1[N+](=O)[O-]`: the half-maximal activity concentration (AC50) is 0.003 µM (active) in [7]; 32.7 µM (active) and 30.5 µM (active) in assay [16]. The call in [8], in assay [9], in assay [10], in assay [11], in assay [12] and in assay [13] was inactive. The outcome in [14], in assay [15], in [17], in [18] and in assay [19] was inactive.
As for `N#CCN(CC#N)CCN(CC#N)CC#N`, the call in assay [1], in [2], in [4], in assay [20] and in assay [6] was inactive.
Take `O=[N+]([O-])c1cc(S(=O)(=O)Nc2ccccc2)ccc1Nc1ccccc1`: the half-maximal activity concentration (AC50) in assay [7] was 2.98 µM (active); in assay [11], 25.1 µM (active); in [12], 15 µM (active); in [13], 33.7 µM (active) and 31.5 µM (active); in assay [14] it was 25.9 µM (active) and 16.2 µM (active); in assay [15] it was 15.3 µM (active) and 10.8 µM (active). The AC50 in assay [16] is 28.7 µM (active) and 29.5 µM (active); in assay [17] it was 20 µM (active) and 7.26 µM (active); in assay [19], 31 µM (active) and 36.6 µM (active). Further, the molecule was called inactive in [8], in assay [9], in assay [10] and in assay [18].
`OC(C(F)(F)F)(C(F)(F)F)C(O)(C(F)(F)F)C(F)(F)F`: the AC50 in [13] is 45.2 µM (active) and 54.8 µM (active); in assay [14] it was 36.1 µM (active) and 25.2 µM (active); in assay [16] it was 47.3 µM (active) and 46.1 µM (active); in assay [17] it was 12.3 µM (active) and 11.5 µM (active). In addition, the result in [15], in [18] and in [19] was inactive.
With `O=C(O)/C=C/C(=O)O`, the molecule was called inactive in [1], in assay [2], in [3], in [4], in [5] and in assay [20].
`CC(C)CC(=O)CC(C)C`: the result in assay [20] and in assay [6] was inactive.
On to `COc1ccccc1Oc1c(NS(=O)(=O)c2ccc(C(C)(C)C)cc2)nc(-c2ncccn2)nc1OCCO`, for which the molecule was classed as inactive in [7], in assay [8], in [9], in assay [11], in assay [12] and in assay [13]. In addition, the outcome in assay [14], in [15], in assay [16], in [17], in assay [18] and in [19] was inactive. The half-maximal activity concentration (AC50) in assay [10] is 5.33 µM (active).
On to `CCCCCCOC(=O)CCCCCCCC(=O)OCCCCCC`, for which the molecule was classed as inactive in [1], in assay [2], in [3], in [4], in assay [5] and in assay [20]. For the same molecule, the molecule was called inactive in assay [6].
With `Oc1ccc(Oc2ccccc2)cc1`, the call in assay [3], in assay [20] and in [6] was inactive.
In the case of `CCCC[N+]1(C)CCCC1`, the molecule was called inactive in assay [3].
On to `CCC[Si](OC(C)=O)(OC(C)=O)OC(C)=O`, for which the half-maximal activity concentration (AC50) in [7] is 0.0721 µM (active); in assay [8], 0.0554 µM (active). Moreover, the result in [9], in [10], in assay [11], in assay [12], in assay [13] and in assay [14] was inactive. Further, the result in [15], in [16], in assay [17], in assay [18] and in assay [19] was inactive.
